Test systems include SR leukemia; RPMI-8226 leukemia; OVCAR-8 ovarian; OVCAR-4 ovarian; SK-OV-3 ovarian; IGROV1 ovarian; OVCAR-3 ovarian; HS 578T breast; NCI/ADR-RES ovarian; OVCAR-5 ovarian.
Assay in all cases: NCI-60 one-dose screen, 48 h (100 = growth as untreated, 0 = no growth, -100 = all killed)
Holding throughout (conditions): 10 µM unless noted

About 83,000 compounds went through this panel and 20% of them were active in at least one assay; those are over-represented in the sample as a whole.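 48-hour exposure, single concentration, 96-well plates; percent growth endpoint where 0 means no net growth. Active: below 10.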 A number with no mark means an inactive call. Activity calls are given as the source filed them.

With `CC(C)(C)c1ccc([I+]c2ccc(C(C)(C)C)cc2)cc1`, the growth in the test on SR leukemia was 5.64% (active); in the test with RPMI-8226 leukemia it was -19.9% (active); in the test with OVCAR-8 ovarian, 7.15% (active); in the test on OVCAR-4 ovarian it was 18.3%; in the test with SK-OV-3 ovarian, 30.3%; in the test with IGROV1 ovarian, 20.9%. Further, the growth with OVCAR-3 ovarian was 2.92% (active); in the test with HS 578T breast it was 29.1%; in the test on NCI/ADR-RES ovarian, 90.2%.

In the case of `CC(=O)/C(=C\c1c(-c2ccccc2)[nH]c2ccccc12)S(=O)(=O)c1ccccc1`, the growth with SR leukemia was -35.9% (active); in the test on OVCAR-8 ovarian, 12.4%; in the test with OVCAR-4 ovarian, 17.7%; in the test on SK-OV-3 ovarian, 19.3%; in the test on IGROV1 ovarian it was -5.76% (active); in the test with OVCAR-3 ovarian, -36.6% (active). Also, the growth with HS 578T breast is 8.54% (active); with NCI/ADR-RES ovarian, -5.66% (active).

Turning to `O=C(Nc1ccc(-n2cc(-c3ccncc3)c(-c3ccc(Cl)c(O)c3)n2)cc1)Nc1ccc(Cl)c(C(F)(F)F)c1`, the growth was -10.6% (active) in the test with SR leukemia; 1.06% (active) with OVCAR-8 ovarian; 30.1% in the test on OVCAR-5 ovarian; 16.1% in the test with OVCAR-4 ovarian; 3.02% (active) in the test with SK-OV-3 ovarian; -0.0868% (active) in the test on IGROV1 ovarian. The growth was 2.48% (active) in the test on OVCAR-3 ovarian, -38.6% (active) in the test on HS 578T breast and 6.63% (active) in the test with NCI/ADR-RES ovarian.

In the case of `COC(=O)c1cc(Nc2ccc(O)c3c2C(=O)c2c([N+](=O)[O-])ccc(O)c2C3=O)cc(C(=O)OC)c1`, the growth in the test on SR leukemia is 2.02% (active); with RPMI-8226 leukemia, 17.9%; in the test with OVCAR-8 ovarian, 65.1%; with OVCAR-4 ovarian, 80.5%; with SK-OV-3 ovarian, 82.3%; in the test on IGROV1 ovarian, 85.9%. Moreover, the results for the growth with OVCAR-3 ovarian and in the test on NCI/ADR-RES ovarian were 54.7% and 71.2%, respectively.

Regarding `Cc1ccc(C(=O)C(Br)C(Br)c2ccccc2)cc1` (stereo not given), the growth in the test on RPMI-8226 leukemia was 48.2%; in the test with OVCAR-8 ovarian, 96.6%; in the test with OVCAR-5 ovarian, 102%; in the test with OVCAR-4 ovarian it was 71.9%; in the test with SK-OV-3 ovarian it was 114%; in the test on IGROV1 ovarian, 62.5%. Moreover, the figures for the growth in the test on OVCAR-3 ovarian, in the test with HS 578T breast and in the test on NCI/ADR-RES ovarian were 61.7%, 98.2% and 105%, respectively.

Regarding `O=C(/C=C\c1ccc(NCc2ccc(C(=O)O)cc2)cc1)CCl`, the growth in the test with SR leukemia is -12.1% (active); in the test with RPMI-8226 leukemia, 60.4%; with OVCAR-8 ovarian, 66.9%; in the test with OVCAR-4 ovarian, 90.6%; in the test on SK-OV-3 ovarian, 106%; in the test on IGROV1 ovarian, 90.4%. Moreover, the growth in the test on OVCAR-3 ovarian was 72.4%; in the test on NCI/ADR-RES ovarian, 100%.

For `CCS(=O)(=O)OCCO[C@H]1Cc2cc3ccc(=O)oc3cc2OC1(C)C`, the growth was 111% in the test with SR leukemia; 113% in the test with RPMI-8226 leukemia; 101% in the test on OVCAR-8 ovarian; 106% with OVCAR-4 ovarian; 109% with IGROV1 ovarian; 108% in the test on OVCAR-3 ovarian. Further, the growth in the test on HS 578T breast is 98%; in the test on NCI/ADR-RES ovarian it was 107%.

Turning to `CCCCCCC(C)N(CC(C)(C)O)C(=O)c1ccc([N+](=O)[O-])cc1` (stereo not given), the growth in the test with SR leukemia was 89.5%; in the test with RPMI-8226 leukemia, 96%; in the test with OVCAR-8 ovarian, 101%; in the test on OVCAR-4 ovarian, 108%; in the test on SK-OV-3 ovarian it was 96.3%; with IGROV1 ovarian it was 88.1%. The growth in the test on NCI/ADR-RES ovarian was 85.7%.

With `O=C(/C=C1\C(=O)N(Cc2ccc([N+](=O)[O-])cc2)c2ccccc21)c1ccc(OCCN2CCCCC2)cc1`, the growth in the test on SR leukemia is -27.9% (active); with RPMI-8226 leukemia, -36% (active); with OVCAR-8 ovarian, 0.287% (active); in the test on OVCAR-4 ovarian, -58.8% (active); with SK-OV-3 ovarian it was 85%; in the test with HS 578T breast, 6.94% (active). Further, the growth in the test on NCI/ADR-RES ovarian was 6.18% (active).

`CC(=O)NCCN`: the growth with SR leukemia was 97%; in the test with RPMI-8226 leukemia, 105%; with OVCAR-8 ovarian it was 93.4%; in the test with OVCAR-4 ovarian, 115%; with SK-OV-3 ovarian it was 116%; in the test on IGROV1 ovarian, 111%. Besides, the growth is 113% in the test on OVCAR-3 ovarian, 103% with HS 578T breast and 113% in the test on NCI/ADR-RES ovarian.

In the case of `CCCCCCCCCCCCCCCCC(=O)O.CCCCCCCCCCCCCCCCCC(=O)O.CCCCCCCCCCCCCCCCCC(=O)O.CCCCCCCCCCCCCCCCCC(=O)O.CCCCCCCCCCCCCCCCCC(=O)O.CO[CH-]OC12COC1CC(O)C1(C)C(O)C(OC(C)O)C3=C(C)C(OC(=O)C(O)C([NH-])c4ccccc4)CC(O)(C(OC(=O)c4ccccc4)C21)C3(C)C.[Cu+].[Zn].[Zn].[Zn].[Zn].[Zn]` (stereo not given), the growth with SR leukemia is 37.4%; with RPMI-8226 leukemia, 22.4%; with OVCAR-8 ovarian, 45.4%; in the test with OVCAR-4 ovarian, 40.1%; with SK-OV-3 ovarian, 39.4%; in the test on IGROV1 ovarian it was 33.4%. Besides, the results for the growth in the test on HS 578T breast and in the test with NCI/ADR-RES ovarian were 10.5% and 42.4%, respectively.

Turning to `O=C(Nc1ccc(-n2cc(-c3ccncc3)c(-c3ccc(Cl)c(O)c3)n2)cc1)c1cc(Cl)cc(Cl)c1`, the growth is 15.8% in the test on SR leukemia; 58.5% in the test with OVCAR-8 ovarian; 64.6% in the test with OVCAR-5 ovarian; 91.8% in the test on OVCAR-4 ovarian; 54.9% in the test on SK-OV-3 ovarian; 63% in the test with IGROV1 ovarian. Besides, the growth in the test with OVCAR-3 ovarian was 85.6%; with HS 578T breast, -14.5% (active); with NCI/ADR-RES ovarian it was 54.1%.

In the case of `COc1cccc(-c2cc(-c3cc4ccccc4oc3=O)nc(N)n2)c1`, the growth in the test with SR leukemia was 92.3%; in the test on RPMI-8226 leukemia it was 108%; with OVCAR-8 ovarian, 111%; in the test on IGROV1 ovarian, 70%; with OVCAR-3 ovarian, 95%; with HS 578T breast it was 80.8%. Also, the growth with NCI/ADR-RES ovarian was 105%.

Consider `COc1ccc2sc(-n3nc4nc5n(c(=O)c4c3N)-c3ccccc3Sc3ccccc3-5)nc2c1`, for which the growth in the test on SR leukemia is 65.2%; in the test with RPMI-8226 leukemia it was 45.5%; with OVCAR-8 ovarian it was 81.7%; in the test with OVCAR-4 ovarian, 66.4%; in the test on SK-OV-3 ovarian, 91.8%; with IGROV1 ovarian, 67.9%. Further, the results for the growth in the test with OVCAR-3 ovarian, with HS 578T breast and in the test with NCI/ADR-RES ovarian were 76.6%, 90.6% and 74%, respectively.

Source of the values: PubChem BioAssay (NCI).
